Screening data: PubChem, several laboratories
Most compounds without a hit are left out; they make up all but 3.3% or so of the library.
Efflux pump mplx: inhibitors of Candida antifungal efflux pumps expressed in yeast | S. cerevisiae Candida pump triplex, Nile Red efflux | inhibition, % at 10 µM | 330,000 compounds, 0.44% hits | AID 485275;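 active = plate passing quality check with inhibition over a set limit, or well fluorescence over plate mean plus 4 SD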;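 also: Nile Red retained in pooled yeast measured as flow cytometry median fluorescence; 0% = buffer negative control and 100% = Enniatin B positive control; higher means more Nile Red kept so more efflux inhibition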
Cardio protect: protects H9c2 cardiomyocytes from peroxide injury; H2O2 injury protection, ATPLite, 2 h; protection from H2O2 cell death, % at 20 µM; 360,000 compounds, 0.63% hits; AID 588492;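 active = compounds giving at least 50% protection of heart cells from peroxide-induced death in the single-dose screen, raw or plate-pattern-corrected value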;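 also: 0% = DMSO wells with peroxide and 100% = DMSO wells without peroxide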
PHOSPHO1 inh: PHOSPHO1 (human) inhibition; 290,000 compounds, 1.1% hits; inhibition, % at 13.3 µM; recombinant PHOSPHO1, absorbance phosphatase assay; in the data active = inhibition above about 60%
KCC2 mod: modulators of human KCC2 chloride dependent transport. 190,000 compounds, 2.2% hits. KCC2 cells, thallium flux FluoZin-2 fluorescence. B-score of Tl+ flux slope (higher = more flux/activation; lower = inhibition) at 10 µM. Q9H2X9. AID 1456;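 active = thallium flux slope and its plate-corrected score both differing from the plate sample mean at a set confidence after two filtering rounds, in either direction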;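 also: slope of fluorescence scaled to starting intensity during 10 to 20 s after thallium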
Calb FLC: affects C. albicans growth with fluconazole. C. albicans CaCi-2 (fluconazole-resistant clinical isolate) + fluconazole, Alamar Blue growth, 48 h. growth inhibition, % (concentration not given with the values). 300,000 compounds, 0.57% hits;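 active = growth inhibition above about 58% in most replicates, limit read from the data, passing the limit was not always enough; inconclusive = exactly half the replicates above a set limit; inactive = most replicates below a set limit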;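 also: all wells also contain fluconazole at 8 µg/ml as a sub-toxic cotreatment; 0% = median of DMSO wells and 100% = median of geldanamycin control wells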
Starred values were filed as active, the others as inactive; i = inactive; ? = inconclusive; · = not tested or not shown.

SMILES	Efflux pump mplx	Cardio protect	PHOSPHO1 inh	KCC2 mod	Calb FLC
O=C1NC(=O)c2cc(Br)cc3cccc1c23	-0.2	36.3	0.3	-1.61	10.5
COc1ccc(/C=C/c2cc(-c3ccc(C)cc3)o[n+]2C)cc1	0.0	-13.8	19.1	-0.675	89.7*
Cc1c(Cl)ccc2sc(NC(=O)C3CC3)nc12	0.1	-19.9	20.2	·	4.4
Cc1ccc(S(=O)(=O)N2CCN(C(=O)COC(=O)c3cncc(Br)c3)CC2)c(C)c1	-0.2	1.9	·	·	·
Oc1cccc(/C=N/NC(=S)NCCN2CCOCC2)c1O	0.0	48.9*	-150.6	-1.54	1.5
CCn1c(SCC(=O)c2ccc(O)c(O)c2)nnc1-c1ccccc1	0.0	47.6	15.2	·	0.2
COc1ccc(NC(=O)CSc2nccn2-c2cccc(OC)c2)cc1	0.0	5.4	71.9*	0.0965	-37.2
CC(=O)Nc1cccc(NC(=O)c2ccccc2OCc2c(C)noc2C)c1	0.0	10.0	·	·	-1.0
COc1ccc(-c2nnc(Nc3nc4c(OC)cccc4s3)o2)cc1	0.2	26.6	14.8	9.51*	-6.1
COC1(c2ccccc2)NC(=S)NN=C1c1ccccc1 (configuration not stated)	0.1	-0.8	75.2*	·	20.2
O=C(Nc1ccc(O)cc1)c1ccc(NC(=O)C2CCCO2)cc1 (configuration not stated)	-0.1	-0.1	65.8*	·	24.6
CCOC(=O)c1cc2sccc2n1CC(=O)N1CCCC1	0.0	-1.7	8.7	0.0252	106.3*
Cc1ccc(OCc2nnc(SCC(=O)C(C)(C)C)n2Cc2ccco2)cc1	0.0	-9.1	61.0*	·	-14.4
Cc1cc(=O)n2[nH]cnc2n1	-0.1	7.2	4.4	0.301	?
CC(C)c1nnc(NC(=O)CN2C(=O)c3ccccc3C2=O)s1	0.3	-4.0	89.1*	·	-1.6
Cc1cc(C)c2nc(NNC(=O)c3cc(-c4cccs4)nc4ccccc34)sc2c1	0.3	56.2*	-1.2	1.05	82.5*
Cc1ccc(CNC(=O)C(=O)NCC2OCCN2S(=O)(=O)c2ccc(C)cc2)cc1 (configuration not stated)	0.2	-5.6	32.8	·	-5.8
CCCN1Cc2cccc(C(N)=O)c2C1=O	0.0	58.8*	-9.1	0.751	-2.9
CCn1c(SCc2cccc(C)c2)nnc1-c1ccc(C)cc1	0.0	-6.2	68.9*	-2.45	17.0
N#Cc1nc(-c2ccccc2)oc1NCCCn1ccnc1	-0.1	5.1	5.8	-0.032	-3.6
C=CCN1C(=O)c2ccc(C(=O)N(CC)CC(=O)Nc3cc(Cl)ccc3C)cc2C1=O	0.1	3.0	·	·	-7.4
Cc1nc(NCc2ccccc2)sc1C(=O)Nc1ccccc1	0.0	-1.2	68.1*	-0.0494	3.7
O=C(NCc1ccccc1F)c1ccc2c(c1)OCCO2	-0.1	7.9	35.6	·	0.1
Cc1cccnc1Nc1ncnc(N)c1[N+](=O)[O-]	0.1	15.0	60.9*	0.053	4.6
CSc1ccccc1OCc1cc(C(=O)N(C)C(C)c2ccccn2)no1 (configuration not stated)	-0.1	1.3	61.0*	·	-4.2
SMILES	Efflux pump mplx	Cardio protect	PHOSPHO1 inh	KCC2 mod	Calb FLC
O=C(Nc1ccc(Cl)cc1)[C@@H]1[C@@H]2C(=O)N(c3cccc(F)c3)C(=O)[C@@H]2[C@H]2C=CC=NN21	0.0	1.8	-48.3	-0.0813	-1.8
Cn1c(N2CCOCC2)c(/C=N/OC(=O)c2ccc(F)cc2)c2ccccc21	0.2	4.1	5.5	-0.13	94.3*
O=C(O)Cn1c(=O)c2c3c(sc2n(Cc2ccccc2F)c1=O)CCCC3	-0.2	2.7	15.6	·	9.5
CCn1c(SCC(=O)c2ccc(O)c(O)c2)nnc1-c1ccccc1OC	0.1	41.4	47.3	-1.41	95.9*
CC(C)NC(=S)N=Nc1c(O)[nH]c2ccc([N+](=O)[O-])cc12	0.1	2.0	-11.2	2.02	-18.1
CN(c1ccc(OCC(=O)OCC(=O)Nc2ccc(OC(F)F)cc2)cc1)S(=O)(=O)c1cccs1	0.1	1.6	·	·	·
COC(=O)c1c(C)[nH]c(C(=O)CN(C)CC(=O)Nc2cccc(F)c2)c1C	0.0	13.6	·	·	·
Cc1ccc(Cl)cc1Nc1nc(-c2sc(NC(=O)c3cccc(Cl)c3)nc2C)cs1	0.0	·	-31.5	0.319	2.8
CN(C)S(=O)(=O)n1cc(/C=C(\NC(=O)c2ccccc2F)C(=O)NCCN2CCOCC2)c2ccccc21	·	75.3*	·	·	·
COC(=O)c1[nH]c2ccccc2c1NC(=O)C(C)N1CCN(C(=O)c2ccco2)CC1 (configuration not stated)	0.0	21.2	71.9*	0.0905	6.9
COc1ccc(Nc2nc(C(=O)N3CCc4cc(OC)c(OC)cc4C3)cs2)cc1	0.0	73.8*	38.3	·	13.9
O=C(CSc1cccc[n+]1[O-])c1cc2ccccc2o1	0.2	-13.6	79.4*	7.19*	-10.9
COc1ccccc1-n1ccn(CC(=O)Nc2ccc(C)cc2Cl)c(=O)c1=O	-0.2	1.6	·	·	7.1
COc1cc(OC)cc(C(=O)N[C@H](C(=O)NCCc2ccc(S(N)(=O)=O)cc2)C(C)C)c1	0.2	0.7	11.0	·	11.7
CCCn1c(SCC(=O)c2ccc(CC)cc2)n[nH]c1=O	-0.1	1.8	82.4*	-1.4	-0.6
Cc1cc(NC(=O)C2CCCCC2)nc2c1c(=O)oc1ccccc12	0.1	101.0*	16.2	·	-0.2
Cn1c(=O)c2c(nc(NCc3ccc4c(c3)OCO4)n2C)n(C)c1=O	-0.1	52.6*	-5.7	·	5.2
C=CCn1cnc2c(c1=O)c1nc3ccccc3nc1n2/N=C/c1ccccn1	·	97.8*	11.4	·	·
COCCn1nnnc1C(C(C)C)N(Cc1cccnc1)Cc1cc2cc(OC)ccc2[nH]c1=O (configuration not stated)	0.3	61.3*	-46.3	0.78	6.2
COc1ccc(CNC(=O)Cc2csc(Nc3nc(=S)[nH]c4ccccc34)n2)cc1	0.2	9.1	11.5	7*	29.4
CCCn1c(SCC(=O)NCc2ccc(C)cc2)n[nH]c1=O	0.0	-4.8	5.5	0.92	-6.0
Cc1nnc(NC(=O)c2ccc(S(=O)(=O)N3CCCCCC3)cc2)o1	-0.2	1.9	63.3*	0.000338	63.1
Cc1cc(=O)[nH]c(SCC(=O)Nc2nc3ccccc3s2)n1	0.0	0.1	9.4	-1.15	-15.2
CC(OC(=O)CCc1nc2ccccc2c(=O)[nH]1)C(=O)Nc1ccc2c(c1)OCO2 (configuration not stated)	0.0	50.4*	49.1	·	-8.8
O=C(O)CCc1nn2c3ccccc3n(Cc3ccccc3F)c2nc1=O	-0.1	-7.9	29.2	-0.0228	10.3
c1ccc(-c2cc(NCCN3CCCCC3)c3ccccc3n2)cc1	0.0	-2.7	10.9	·	7.2
C=CCn1c(COc2ccc(Cl)cc2)nnc1SCC(=O)Nc1ccc(S(N)(=O)=O)cc1	0.2	-4.8	3.8	0.871	-10.3
